Results with a measured potency or affinity are listed apart. Inconclusive results are not listed. Values without a mark were called inactive.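 Rule for the calls: active = compound whose fitted half-maximal potency lies at or below double its highest tested dose in every test; inconclusive = tests disagree, or a flat partial loss, or a poor fit; inactive = every test inactive.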

A short description of this test: hepatoma cell viability loss – CellTiter-Glo luminescence, dry powder, set 20, cytotoxicity control, dose response (AID 1117291). The conditions noted are these: HepG2 viability, CellTiter-Glo ATP luminescence, 72 h; series mostly up to 26 µM; activity change, negative = cytotoxicity: at the top concentration.
As to `CC(=O)N1CCN(C(=O)CNC(=O)Nc2ccc(C)cc2)CC1`, the “activity change, negative = cytotoxicity” value was -26.5%.
As for `CC(=O)N1CCN(C(=O)C2(NC(=O)Nc3ccc(F)cc3)CCCC2)CC1`, the figure is -14.2%; as for `Cc1ccc(NC(=O)NC2(C(=O)N3CCOCC3)CCCCC2)cc1`, -22.2%.
Consider `COc1ccc(C(=O)Nc2ccccc2N2CCCCC2)cc1S(=O)(=O)O`, for which the “activity change, negative = cytotoxicity” value is -17.1%.
For `O=C(Nc1cc(C(F)(F)F)ccc1N1CCCCC1)c1ccc(S(=O)(=O)O)cc1`, the “activity change, negative = cytotoxicity” value is 2.79%.
In the case of `O=S(=O)(Nc1cc(C(F)(F)F)ccc1N1CCCCC1)c1ccc(C(F)(F)F)cc1`, the “activity change, negative = cytotoxicity” value was -34.1%.
Consider `COc1ccc(C2=NN(c3ccc(C(=O)O)cc3)C(c3ccc(OC)c(OC)c3)C2)cc1` (stereo unspecified), for which the “activity change, negative = cytotoxicity” value was -15.3%.
As for `COc1ccc(C(=O)Nc2cc(C(F)(F)F)ccc2N2CCCCC2)cc1S(=O)(=O)O`, the “activity change, negative = cytotoxicity” value was -13.2%.
As to `CC(=O)N1CCN(C(=O)C2(NC(=O)Nc3cccc(F)c3)CCCCC2)CC1`, the “activity change, negative = cytotoxicity” value is 1.14%.
On to `O=S(=O)(Nc1cc(C(F)(F)F)ccc1N1CCCCC1)c1ccccc1`, for which the “activity change, negative = cytotoxicity” value was -7%.
Under `COc1ccc(C(=O)Nc2cc(C(F)(F)F)ccc2N2CCOCC2)cc1S(=O)(=O)O` stands -8.25%.
Under `CC(=O)N1CCN(C(=O)C2(NC(=O)Nc3ccc(F)cc3)CCCCC2)CC1` stands 9.85%; under `N#Cc1ccc(S(=O)(=O)Nc2cc(C(F)(F)F)ccc2N2CCCCC2)cc1`, -15.7%.
Consider `Cc1ccc(NC(=O)NC2(C(=O)N3CCN(c4ccccc4)CC3)CCCCC2)cc1`, for which the “activity change, negative = cytotoxicity” value is 0.039%.
As to `CC(=O)N1CCN(C(=O)C(C)(C)NC(=O)Nc2ccc(C)cc2)CC1`, the “activity change, negative = cytotoxicity” value is -8.86%.
As for `CC(=O)N1CCN(C(=O)C2(NC(=O)Nc3ccccc3C(F)(F)F)CCCCC2)CC1`, the figure is -12.9%.
